Records with an inconclusive call do not appear. Calls of active or inactive are those of the source. Unless noted, calls come from the whole dose curve; as a rule, active = well fitted curve in the direction sought with a large enough effect in the repeat runs; inconclusive = weak or mixed curves; inactive = no such curve, though single readings can be large; an effect the other way counts as inactive or inconclusive.
Key:
[1] = qHTS assay to identify aromatase inhibitors - cell viability counter screen (AID 743084);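 note: cells stimulated with testosterone during compound exposure; nearly all actives have a fitted effect of over 55% in size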
[2] = molecular target: Aryl hydrocarbon receptor (Homo sapiens) (UniProt P35869); assay: qHTS assay to identify small molecule that activate the aryl hydrocarbon receptor (AhR) signaling pathway (AID 743085); note: nearly all actives have a fitted effect of over 15% in size; note: potency is the fitted concentration of half-maximal effect;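 for activation: HG2L7.5c1 human HepG2 liver cells with stably integrated DRE-driven firefly reporter; series mostly up to about 70 µM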
Sequence of Aryl hydrocarbon receptor (Homo sapiens) (P35869 whole entry, looked up): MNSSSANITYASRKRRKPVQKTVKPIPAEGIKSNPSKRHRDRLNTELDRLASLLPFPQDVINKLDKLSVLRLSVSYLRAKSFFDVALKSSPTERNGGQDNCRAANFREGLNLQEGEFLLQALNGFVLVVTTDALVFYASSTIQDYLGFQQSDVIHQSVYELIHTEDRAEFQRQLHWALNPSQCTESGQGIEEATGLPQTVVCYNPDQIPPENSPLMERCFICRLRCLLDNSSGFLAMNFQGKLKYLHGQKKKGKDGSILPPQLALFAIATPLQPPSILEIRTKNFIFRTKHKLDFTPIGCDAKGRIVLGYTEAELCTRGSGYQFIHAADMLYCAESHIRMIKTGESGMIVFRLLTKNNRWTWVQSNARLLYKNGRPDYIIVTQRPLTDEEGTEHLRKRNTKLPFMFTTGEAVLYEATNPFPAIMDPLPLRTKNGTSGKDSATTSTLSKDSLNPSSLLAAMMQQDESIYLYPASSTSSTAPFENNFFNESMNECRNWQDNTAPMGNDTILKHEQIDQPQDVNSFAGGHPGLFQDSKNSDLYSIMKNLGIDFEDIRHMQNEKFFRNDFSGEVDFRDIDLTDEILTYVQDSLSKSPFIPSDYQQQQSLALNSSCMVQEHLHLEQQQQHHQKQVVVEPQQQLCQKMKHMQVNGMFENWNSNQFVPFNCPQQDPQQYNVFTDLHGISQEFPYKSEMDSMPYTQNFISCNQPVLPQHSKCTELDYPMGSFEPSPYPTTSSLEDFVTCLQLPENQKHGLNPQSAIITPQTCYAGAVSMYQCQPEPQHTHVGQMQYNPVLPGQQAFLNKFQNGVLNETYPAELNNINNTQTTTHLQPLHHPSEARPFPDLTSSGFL
Procedure, shortened: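 Measured in HG2L7.5c1 cells: CellTiter-Fluor signal (30 min incubation, 37C) for viability, then luciferase luminescence (30 min, room temperature). Compound contact time was 24 h at 37C, following a 5 h pre-incubation.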

[3] = qHTS assay to identify small molecule that activate the aryl hydrocarbon receptor (AhR) signaling pathway - cell viability counter screen (AID 743086);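 note: HepG2 liver cells carrying the AhR DRE luciferase reporter; series mostly up to about 70 µM; nearly all actives have a fitted effect of over 45% in size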
Procedure, shortened: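 HepG2-AhR-luc (HG2L7.5c1) cells, 4000/well, treated 24 h at 37 C with compound; viability measured as CellTiter-Fluor fluorescence after 30 min in the same wells as the luciferase read.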

[4] = molecular target: Peroxisome proliferator-activated receptor gamma (Homo sapiens) (UniProt P37231); assay: qHTS assay to identify small molecule agonists of the peroxisome proliferator-activated receptor gamma (PPARg) signaling pathway (AID 743094; active = well fitted activation curve with a large enough effect in the signal ratio in the repeat runs, not every such curve was filed as active; the % refers to the signal ratio)
Sequence of Peroxisome proliferator-activated receptor gamma (Homo sapiens) (P37231 whole entry, looked up): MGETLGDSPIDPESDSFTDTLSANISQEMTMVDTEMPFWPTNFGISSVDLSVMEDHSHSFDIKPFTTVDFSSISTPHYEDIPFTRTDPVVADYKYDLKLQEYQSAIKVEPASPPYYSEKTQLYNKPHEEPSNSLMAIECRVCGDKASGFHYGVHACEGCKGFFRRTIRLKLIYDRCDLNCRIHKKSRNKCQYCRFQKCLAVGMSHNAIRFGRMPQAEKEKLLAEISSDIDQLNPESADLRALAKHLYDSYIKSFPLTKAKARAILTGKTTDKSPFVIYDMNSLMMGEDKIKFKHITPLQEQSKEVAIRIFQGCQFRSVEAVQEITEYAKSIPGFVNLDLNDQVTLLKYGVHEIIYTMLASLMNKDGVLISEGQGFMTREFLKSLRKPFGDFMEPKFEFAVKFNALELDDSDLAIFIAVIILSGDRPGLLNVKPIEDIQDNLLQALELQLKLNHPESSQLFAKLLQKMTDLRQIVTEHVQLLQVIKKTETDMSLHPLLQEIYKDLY
Procedure, shortened: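 Agonism was assessed in a beta-lactamase reporter system, HEK293H cells with a stably integrated UAS-bla construct under PPARg control; the 17 h treatment at 37C preceded a 1 h room-temperature FRET substrate read.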

[5] = qHTS assay for small molecule agonists of the antioxidant response element (ARE) signaling pathway - cell viability counter screen (AID 743203; calls by dose curve; note: nearly all actives have a fitted effect of over 55% in size)
Procedure, shortened: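 ATP content via CellTiter-Glo luminescence served as the viability measure. Cells: ARE-bla HepG2, 2,000 per well. Exposure: 16 hrs, 37C/5% CO2.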

[6] = qHTS assay for small molecule activators of the heat shock response signaling pathway - cell viability counter screen (AID 743209); note: nearly all actives have a fitted effect of over 50% in size; note: potency is the fitted concentration of half-maximal effect
Procedure, shortened: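 Compounds dissolved in DMSO were added to overnight-plated HSE-bla HeLa cells and left 5 h at 37 C. Cell viability was quantified by luminescence using CellTiter-Glo.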

[7] = qHTS assay for small molecule activators of the heat shock response signaling pathway (AID 743210; active = well fitted activation curve with a large enough effect in the signal ratio in the repeat runs, with a control signal flat, not every such curve was filed as active; the % refers to the signal ratio;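 note: HeLa cells with beta-lactamase reporter driven by heat shock elements; series mostly up to about 63 µM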)
Procedure, shortened: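 Beta-lactamase reporter read-out: FRET substrate fluorescence after 2.5 h at RT, following 5 h compound treatment at 37 C of HeLa cells carrying HSE-driven bla reporter; quantitative HTS format.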

[8] = qHTS assay for small molecule agonists of the antioxidant response element (ARE) signaling pathway (AID 743202; active = well fitted activation curve with a large enough effect in the signal ratio in the repeat runs, not every such curve was filed as active; the % refers to the signal ratio; note: potency is the fitted concentration of half-maximal effect)
Procedure, shortened: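 HepG2 ARE-bla reporter line, 2,000 cells/well; 5 h preincubation 37 C/5% CO2; compound (DMSO) 16 h 37 C; B/G FRET substrate 2 h RT; fluorescence intensity.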

[9] = qHTS assay to identify small molecule antagonists of the peroxisome proliferator-activated receptor gamma (PPARg) signaling pathway - cell viability counter screen (AID 743194); note: nearly all actives have a fitted effect of over 55% in size
Procedure, shortened: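 Cytotoxicity counter screen in PPARg-bla HEK293H cells, same wells as reporter assay. Compounds plus 50 nM rosiglitazone (final) for 17 h at 37 C, then viability read by CellTiter-Glo luminescence.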

[10] = molecular target: Peroxisome proliferator-activated receptor gamma (Homo sapiens) (UniProt P37231); assay: qHTS assay to identify small molecule antagonists of the peroxisome proliferator-activated receptor gamma (PPARg) signaling pathway (AID 743191; calls by dose curve; note: potency is the fitted concentration of half-maximal effect; nearly all actives have a fitted effect of over 30% in size)
Procedure, shortened: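 GeneBLAzer PPARg UAS-bla HEK293H cells, 5 h post-plating, exposed to compounds 17 h at 37C. LiveBLAzer B/G FRET substrate added for 1 h at room temperature; beta-lactamase reporter read by fluorescence intensity.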

Measured: Potency

CC(C)(O)c1ccccc1CC[C@@H](SCC1(CC(=O)O)CC1)c1cccc(/C=C/c2ccc3ccc(Cl)cc3n2)c1
active: [2] 23.7 µM
not listed: [8] | [9] | [10]
inactive: all other assays above

C/C=C(\C)C(=O)OCCC(C)CCC=C(C)C (stereo not drawn)
not listed: [4] | [9] | [10]
inactive: all other assays above

CCOc1cc(N)c(Cl)cc1C(=O)NCC1CN(Cc2ccc(F)cc2)CCO1 (stereo not drawn)
inactive: [1] | [3] | [9] | [5] | [7]
active: [2] 0.266 µM

Brc1cc(-c2ccc(Br)c(Br)c2Br)cc(Br)c1Br
active: [2] 8.5 µM
not listed: [4] | [8] | [10]
inactive: all other assays above

Oc1ccc(Nc2ccccc2)cc1
inactive: [1] | [2] | [3] | [5] | [6]
active: [10] 19.5 µM | [8] 27.3 µM

O=C(CS)OCCOC(=O)CS
not listed: [9] | [10]
inactive: all other assays above

CC[C@H](NC(=O)c1cc(F)ccc1NS(=O)(=O)c1cccc2cccnc12)c1ccccc1
not listed: [4] | [8] | [10]
inactive: all other assays above

C=CC(C)=CCC=C(C)C
not listed: [7] | [8] | [10]
inactive: all other assays above

CN1CCN(c2c(F)cc3c(=O)c(C(=O)O)cn4c3c2OCN4C)CC1
not listed: [7] | [9] | [10]
inactive: all other assays above

C[C@@H]1C[C@H]2[C@@H]3CCC4=CC(=O)C=C[C@]4(C)[C@@]3(F)[C@@H](O)C[C@]2(C)[C@@]1(O)C(=O)CO
not listed: [4] | [10]
inactive: all other assays above

N#C[C@@H]1C[C@@H]2C[C@@H]2N1C(=O)[C@@H](N)C12CC3CC(CC(O)(C3)C1)C2
not listed: [9] | [10]
inactive: all other assays above

C[C@]12CCC(=O)C=C1C=C[C@@H]1[C@@H]2CC[C@@]2(C)[C@H]1CC[C@@]21CCC(=O)O1
active: [8] 11.9 µM
not listed: [4] | [10]
inactive: all other assays above

CCCCCCCC/C=C\CCCCCCCC(=O)OC(CO)CO
active: [6] 43.6 µM
not listed: [7] | [8] | [10]
inactive: all other assays above

CCCCC(CC)COC(=O)COc1ccc(Cl)cc1C (stereo not drawn)
not listed: [9] | [10]
inactive: all other assays above

CC(=O)Oc1ccc2c(c1)CC[C@@H]1[C@@H]2CC[C@]2(C)[C@@H](O)CC[C@@H]12
not listed: [8] | [10]
inactive: all other assays above

O=c1[nH]c2ccc(S(=O)CCN3CCC(Cc4ccc(F)cc4)CC3)cc2o1 (stereo not drawn)
not listed: [4] | [8] | [10]
inactive: all other assays above

Nc1ccc(C(=O)OCCCOC(=O)c2ccc(N)cc2)cc1
inactive: [1] | [3] | [4] | [5] | [6]
active: [10] 43.6 µM

From PubChem BioAssay (Tox21)
